Data from ChEMBL document CHEMBL1157539, “Thousands of chemical starting points for antimalarial lead identification” (Nature, 2010).

Each compound was assayed on Plasmodium falciparum (assay: GSK_TCMDC: Inhibition of Plasmodium falciparum 3D7 in whole red blood cells, using parasite LDH activity as an index of growth. Test compounds present at 2uM).
Format: functional

Question: How did the Inhibition turn out when O=C(O)C(F)(F)F.c1cc(CNCCN2CCNCC2)cc(-c2ccc(-c3nc4ccccc4[nH]3)cc2)c1 was run?
Answer: 98%

Question: For O=C(Nc1cccc(-c2ccc(-c3nc4ccccc4[nH]3)cc2)c1)c1cccnc1, which Inhibition is on record?
Answer: 100%

Question: How did the Inhibition turn out when COc1ccc2nc3cc(Cl)ccc3c(NCCCO)c2c1 was run?
Answer: 100%

Question: CCn1c(C)cc(C=C2SC(=Nc3ccccc3)NC2=O)c1C was tested. Which Inhibition did it give?
Answer: 90%

Question: With CC(C)NC(C)(C)CN(Cc1ccc(-c2ccc(C(F)(F)F)cc2)cc1)C(=O)Cn1c(CCc2cccc(F)c2F)nc(=O)c2ccccc21 as the compound, how does the Inhibition read?
Answer: 94%

Question: Which Inhibition does the source give for O=C(NCCCCN1CCC(c2ccc3ccccc3c2O)CC1)c1ccc(NC(=O)c2ccc(Cl)cc2)cc1 here?
Answer: 100%

Question: Which Inhibition does the source give for COc1ccc(-c2cnc3[nH]cc(-c4ccc(C(=O)O)cc4)c3c2)cn1.O=C(O)C(F)(F)F here?
Answer: 95%

Question: With Oc1cccc2ccc(Nc3ccccn3)nc12 as the compound, how does the Inhibition read?
Answer: 99%

Question: Which Inhibition does the source give for Cc1ccccc1N1CCN(c2ccc(C(=O)NC(C)C)cn2)CC1.O=C(O)C(F)(F)F here?
Answer: 89%

Question: For COc1ccc2nccc([C@@H](O)CN3CCC(CO)(NCc4cc5ccccc5o4)CC3)c2c1.O=C(O)C(=O)O, which Inhibition is on record?
Answer: 85%

Question: How did the Inhibition turn out when COc1ccc(NC(=O)CCNc2cc(C)nc(NCCc3ccc(F)cc3)n2)cc1.O=C(O)C(F)(F)F was run?
Answer: 98%

Question: For Cc1cc(O)c(-c2ccc(Sc3ccc(Cl)cc3)cc2)c(C)n1, which Inhibition is on record?
Answer: 92%

Question: With CN1CCN(Cc2cccc(-c3cc4nccc(Nc5ccc(Oc6ccccc6)cc5)c4cc3Cl)c2)CC1 as the compound, how does the Inhibition read?
Answer: 100%

Question: Which Inhibition does the source give for Cc1ccc(S(=O)(=O)NC2CCN(c3ccnc4cc(Cl)ccc34)C2)cc1.O=C(O)C(F)(F)F (stereo unspecified) here?
Answer: 99%

Question: Which Inhibition does the source give for S=C(NCCc1ccccc1)Nc1ccc2ncsc2c1 here?
Answer: 96%

Question: With Cc1ccc(Nc2nc(-c3ccccn3)cs2)nc1 as the compound, how does the Inhibition read?
Answer: 94%

Question: For O=C(/C=C/c1ccc(Cl)c(Cl)c1)NCCCCCCN1CCCN(C(=O)Nc2cccc(Cl)c2)CC1, which Inhibition is on record?
Answer: 94%

Question: Cc1cccc(-n2nc(C)c3c2NC(=O)CC3C(=O)c2ccc(Cl)s2)c1 (stereo unspecified) was tested. Which Inhibition did it give?
Answer: 92%

Question: How did the Inhibition turn out when CCOc1ccc(-c2nonc2NC(=O)c2ccc(OC)cc2)cc1OCC was run?
Answer: 98%

Question: Which Inhibition does the source give for C=C[C@]1(C)C[C@@H](OC(=O)NC(=O)C2CCN(C(=O)CSc3ccccc3)CC2)[C@]2(C)[C@H](C)CC[C@]3(CCC(=O)[C@H]32)[C@@H](C)[C@@H]1O here?
Answer: 93%

Question: Which Inhibition does the source give for Cc1cccc2nc(-c3ccc(-c4cccc(CNCCN(C)C)c4)cc3)[nH]c12.O=C(O)C(F)(F)F here?
Answer: 100%

Question: With O=S(=O)(Nc1cccc(CCN2CCCCC2CCN2CCCC2)c1)c1ccc2ccccc2c1 (stereo unspecified) as the compound, how does the Inhibition read?
Answer: 91%

Question: CC(Cc1ccc(OCCN2CCN(c3cccc(Cl)c3)CC2)cc1)NCC(O)c1cccc(C(F)(F)F)c1.Cl (stereo unspecified) was tested. Which Inhibition did it give?
Answer: 99%

Question: NC(=O)c1ccc(-n2cnc3cc(F)ccc32)cc1OCc1ccccc1C(F)(F)F.NC(=O)c1ccc(-n2cnc3ccc(F)cc32)cc1OCc1ccccc1C(F)(F)F was tested. Which Inhibition did it give?
Answer: 97%

Question: Cc1cccc(-c2nn(-c3ccccc3)cc2C(=O)Nc2nnc(C)o2)c1 was tested. Which Inhibition did it give?
Answer: 84%

Question: How did the Inhibition turn out when COc1ccc(CCNC(C)Cc2ccc(C(=O)Nc3ccc(CC(C)NCCc4cccc(Cl)c4)cc3)cc2)cc1 (stereo unspecified) was run?
Answer: 100%

Question: How did the Inhibition turn out when COc1cc(NC(=O)Nc2ccnc3ccccc23)cc(OC)c1.Cl was run?
Answer: 98%

Question: CC(C)c1ccc(CN2CCC(NC(=O)c3ccc(-c4cccc(Cl)c4)s3)CC2)cc1.O=C(O)C(F)(F)F was tested. Which Inhibition did it give?
Answer: 82%

Question: COc1cc(C(=O)NCc2nn(CCN3CCC(N4CCCC4)CC3)cc2-c2ccc(Cl)c(Cl)c2)cc(OC)c1OC was tested. Which Inhibition did it give?
Answer: 97%

Question: Which Inhibition does the source give for Cc1cc(N[C@@H](Cc2ccccc2)C(=O)NCc2cccc(F)c2)nc(NCCOc2ccccc2)n1.O=C(O)C(F)(F)F here?
Answer: 97%

Question: Cc1c(-c2ccccc2)ccc2[nH]cc(CC#N)c12 was tested. Which Inhibition did it give?
Answer: 95%

Question: CCCN(CCC)C(=O)c1cc(C(=O)N[C@@H](Cc2ccccc2)[C@H](O)CNC(C)(C)c2cccc(OC)c2)cc(N2CCCCS2(=O)=O)c1 was tested. Which Inhibition did it give?
Answer: 99%

Question: Which Inhibition does the source give for COc1cc2ncnc(Nc3ccc4nc(-c5ccccc5)[nH]c4c3)c2cc1OC.Cl here?
Answer: 92%

Question: With O=C(Nc1ccc(Cl)cc1)c1cc(Cl)cc2nc(C(F)(F)F)[nH]c12 as the compound, how does the Inhibition read?
Answer: 100%

Question: With CN(C)CCNCc1ccc(-c2ccc3c(Nc4ccc(Oc5ccccc5)cc4)ccnc3c2)o1 as the compound, how does the Inhibition read?
Answer: 100%

Question: With Cc1cccc(CC2CC(=O)N(c3ccc([N+](=O)[O-])cc3)C2=O)c1 (stereo unspecified) as the compound, how does the Inhibition read?
Answer: 95%
